Laboratory results: the supplement of paper PMC10037445
The full ranking holds about 2,900 compounds; the median of “NF-kB SEAP reporter activity, fold change vs agonist alone” is about 0.99, and the highest 2% start at about 2.6. What follows is part of a selection rich in the highest values, with near analogues and random picks from the rest.

Tests used:
RAW-Dual [1] = assay: NF-kB SEAP reporter activity, fold change vs agonist alone; higher = enhanced NF-kB activity
How it was run: (§1)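 Library stock was pin-tooled at 50 nL into 384-well plates of RAW-Dual macrophages (50,000 cells/well, DMEM), followed 1 h later by a PRR agonist, and the cells were kept at 37 °C, 5% CO2. Supernatant collected after 20 hours was read for IRF by QuantiLuc luminescence and for NF-κB by QuantiBlue absorbance at 620 nm. Reporter activity is fold change over agonist-alone wells, and a well counted as cytotoxic when its IncuCyte confluency was below 70% of agonist controls in both mask sets.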

RAW-Dual [2] = assay: NF-kB SEAP reporter activity, fold change vs agonist alone; cytotoxicity flag (confluency mask): not cytotoxic; higher = enhanced NF-kB activity
How it was run: as §1

RAW-Dual [3] = assay: NF-kB SEAP reporter activity, fold change vs agonist alone; cytotoxicity flag (confluency mask): cytotoxic (confluency <70% of control); higher = enhanced NF-kB activity
How it was run: as §1

[4] = library stock concentration (final ~1000-fold dilution): 10 mM, cytotoxicity flag (confluency mask): not cytotoxic, agonist: Imiquimod (TLR7) […]
[5] = library stock concentration (final ~1000-fold dilution): 10 mM, cytotoxicity flag (confluency mask): not cytotoxic, agonist: MPLA (TLR4) […]
[6] = agonist: ODN 1826 (TLR9) 0.5 ug/mL
[7] = agonist: Pam2CSK4 (TLR2/6) 0.1 ug/mL
[8] = agonist: Pam3CSK4 (TLR2/1) 0.1 ug/mL

Structure (SMILES): NC1(C(=O)NC(CCO)c2ccc(Cl)cc2)CCN(c2ncnc3[nH]ccc23)CC1 (configuration not stated)
- NF-kB SEAP reporter activity (RAW-Dual [1]; [4]): 0.829
- NF-kB SEAP reporter activity (RAW-Dual [1]; [5]): 0.793

Structure (SMILES): NC1(C(=O)NC(CCO)c2ccc(Cl)cc2)CCN(c2ncnc3[nH]ccc23)CC1 (configuration not stated) (library stock concentration (final ~1000-fold dilution): 10 mM)
- NF-kB SEAP reporter activity (RAW-Dual [2]; agonist: LPS (TLR4) 0.1 ug/mL): 0.9
- NF-kB SEAP reporter activity (RAW-Dual [2]; [6]): 1.06
- NF-kB SEAP reporter activity (RAW-Dual [2]; [7]): 0.974
- NF-kB SEAP reporter activity (RAW-Dual [2]; [8]): 0.723

Structure (SMILES): O=C1N=C(O)CN1N=Cc1ccc(-c2ccc([N+](=O)[O-])cc2)o1 (library stock concentration (final ~1000-fold dilution): 10 mM)
- NF-kB SEAP reporter activity (RAW-Dual [2]; agonist: LPS (TLR4) 0.1 ug/mL): 1.06
- NF-kB SEAP reporter activity (RAW-Dual [2]; [6]): 0.843
- NF-kB SEAP reporter activity (RAW-Dual [2]; [7]): 0.877
- NF-kB SEAP reporter activity (RAW-Dual [2]; [8]): 0.756

Structure (SMILES): O=C1N=C(O)CN1N=Cc1ccc(-c2ccc([N+](=O)[O-])cc2)o1
- NF-kB SEAP reporter activity (RAW-Dual [1]; [5]): 1.03

Structure (SMILES): COC(=O)Nc1ccc(-c2nc(N3CCOCC3)c3cnn(C4CCN(C(=O)OC)CC4)c3n2)cc1 (library stock concentration (final ~1000-fold dilution): 10 mM)
- NF-kB SEAP reporter activity (RAW-Dual [2]; agonist: LPS (TLR4) 0.1 ug/mL): 0.888
- NF-kB SEAP reporter activity (RAW-Dual [2]; [6]): 0.912
- NF-kB SEAP reporter activity (RAW-Dual [2]; [7]): 0.867
- NF-kB SEAP reporter activity (RAW-Dual [2]; [8]): 0.873

Structure (SMILES): CN1CCN(Cc2ccc(-c3cnc4[nH]cc(-c5ccc6[nH]ccc6c5)c4c3)cc2)CC1
- NF-kB SEAP reporter activity (RAW-Dual [1]; [4]): 0.132
- NF-kB SEAP reporter activity (RAW-Dual [1]; [5]): 0.242

Structure (SMILES): COC(=O)Nc1ccc(-c2nc(N3CCOCC3)c3cnn(C4CCN(C(=O)OC)CC4)c3n2)cc1
- NF-kB SEAP reporter activity (RAW-Dual [1]; [4]): 0.976
- NF-kB SEAP reporter activity (RAW-Dual [1]; [5]): 0.895

Structure (SMILES): c1cncc(CN2CCC(n3ncc4c(N5CCOCC5)nc(-c5ccc6[nH]ccc6c5)nc43)CC2)c1 (library stock concentration (final ~1000-fold dilution): 10 mM)
- NF-kB SEAP reporter activity (RAW-Dual [2]; agonist: LPS (TLR4) 0.1 ug/mL): 2.91
- NF-kB SEAP reporter activity (RAW-Dual [2]; [6]): 0.951
- NF-kB SEAP reporter activity (RAW-Dual [2]; [7]): 1.44
- NF-kB SEAP reporter activity (RAW-Dual [2]; [8]): 0.777

Structure (SMILES): CN1CCN(Cc2ccc(-c3cnc4[nH]cc(-c5ccc6[nH]ccc6c5)c4c3)cc2)CC1 (library stock concentration (final ~1000-fold dilution): 10 mM)
- NF-kB SEAP reporter activity (RAW-Dual [2]; agonist: LPS (TLR4) 0.1 ug/mL): 0.216
- NF-kB SEAP reporter activity (RAW-Dual [2]; [6]): 0.181
- NF-kB SEAP reporter activity (RAW-Dual [2]; [7]): 0.0629
- NF-kB SEAP reporter activity (RAW-Dual [2]; [8]): 0.138

Structure (SMILES): c1cncc(CN2CCC(n3ncc4c(N5CCOCC5)nc(-c5ccc6[nH]ccc6c5)nc43)CC2)c1
- NF-kB SEAP reporter activity (RAW-Dual [1]; [4]): 0.96
- NF-kB SEAP reporter activity (RAW-Dual [1]; [5]): 0.899

Structure (SMILES): Cc1cnc(NC(=O)Nc2cc(Br)c(C)cc2OCC2CNCCO2)cn1 (configuration not stated) (library stock concentration (final ~1000-fold dilution): 10 mM)
- NF-kB SEAP reporter activity (RAW-Dual [2]; agonist: LPS (TLR4) 0.1 ug/mL): 0.68
- NF-kB SEAP reporter activity (RAW-Dual [2]; [6]): 0.903
- NF-kB SEAP reporter activity (RAW-Dual [2]; [7]): 0.51
- NF-kB SEAP reporter activity (RAW-Dual [2]; [8]): 0.818

Structure (SMILES): Cc1cnc(NC(=O)Nc2cc(Br)c(C)cc2OCC2CNCCO2)cn1 (configuration not stated)
- NF-kB SEAP reporter activity (RAW-Dual [1]; [4]): 0.872
- NF-kB SEAP reporter activity (RAW-Dual [1]; [5]): 0.946

Structure (SMILES): CCC(N)CNc1ccnc(-c2cc(-c3cnn(C)c3)ccc2O)n1.Cl.Cl (configuration not stated) (library stock concentration (final ~1000-fold dilution): 10 mM)
- NF-kB SEAP reporter activity (RAW-Dual [3]; agonist: LPS (TLR4) 0.1 ug/mL): 0.267
- NF-kB SEAP reporter activity (RAW-Dual [3]; [6]): 0.195
- NF-kB SEAP reporter activity (RAW-Dual [3]; [7]): 0.0684
- NF-kB SEAP reporter activity (RAW-Dual [3]; [8]): 0.127

Structure (SMILES): CCC(N)CNc1ccnc(-c2cc(-c3cnn(C)c3)ccc2O)n1.Cl.Cl (configuration not stated)
- NF-kB SEAP reporter activity (RAW-Dual [1]; library stock concentration (final ~1000-fold dilution): 10 mM, cytotoxicity flag (confluency mask): cytotoxic (confluency <70% of control), agonist: Imiquimod (TLR7) […]): 0.144
- NF-kB SEAP reporter activity (RAW-Dual [1]; library stock concentration (final ~1000-fold dilution): 10 mM, cytotoxicity flag (confluency mask): cytotoxic (confluency <70% of control), agonist: MPLA (TLR4) […]): 0.254

Structure (SMILES): N=C(N)NCCCCC1NC(=O)CCSSCC(C(N)=O)NC(=O)C2CCCN2C(=O)C(Cc2c[nH]c3ccccc23)NC(=O)C(CC(=O)O)NC(=O)CNC1=O (configuration not stated)
- NF-kB SEAP reporter activity (RAW-Dual [1]; library stock concentration (final ~1000-fold dilution): 10 mM water, cytotoxicity flag (confluency mask): not cytotoxic, agonist: Imiquimod (TLR7) […]): 0.957
- NF-kB SEAP reporter activity (RAW-Dual [1]; library stock concentration (final ~1000-fold dilution): 10 mM water, cytotoxicity flag (confluency mask): not cytotoxic, agonist: MPLA (TLR4) […]): 1.11

Structure (SMILES): N=C(N)NCCCCC1NC(=O)CCSSCC(C(N)=O)NC(=O)C2CCCN2C(=O)C(Cc2c[nH]c3ccccc23)NC(=O)C(CC(=O)O)NC(=O)CNC1=O (configuration not stated) (library stock concentration (final ~1000-fold dilution): 10 mM water)
- NF-kB SEAP reporter activity (RAW-Dual [2]; agonist: LPS (TLR4) 0.1 ug/mL): 1.2
- NF-kB SEAP reporter activity (RAW-Dual [2]; [6]): 1.15
- NF-kB SEAP reporter activity (RAW-Dual [2]; [7]): 1.24
- NF-kB SEAP reporter activity (RAW-Dual [2]; [8]): 1.06

Structure (SMILES): O=c1cc(N2CCOCC2)oc2c(-c3ccc4c(c3)OCCO4)csc12
- NF-kB SEAP reporter activity (RAW-Dual [1]; [4]): 1.57
- NF-kB SEAP reporter activity (RAW-Dual [1]; [5]): 2.36

Structure (SMILES): CC(Nc1cc(F)cc(F)c1)c1cc(C(=O)N(C)C)cc2c(=O)cc(N3CCOCC3)oc12 (configuration not stated)
- NF-kB SEAP reporter activity (RAW-Dual [1]; [4]): 0.569
- NF-kB SEAP reporter activity (RAW-Dual [1]; [5]): 1.21

Structure (SMILES): CC(Nc1cc(F)cc(F)c1)c1cc(C(=O)N(C)C)cc2c(=O)cc(N3CCOCC3)oc12 (configuration not stated) (library stock concentration (final ~1000-fold dilution): 10 mM)
- NF-kB SEAP reporter activity (RAW-Dual [2]; agonist: LPS (TLR4) 0.1 ug/mL): 1.67
- NF-kB SEAP reporter activity (RAW-Dual [2]; [6]): 1.01
- NF-kB SEAP reporter activity (RAW-Dual [2]; [7]): 1.02
- NF-kB SEAP reporter activity (RAW-Dual [2]; [8]): 1.13

Structure (SMILES): O=c1cc(N2CCOCC2)oc2c(-c3ccc4c(c3)OCCO4)csc12 (library stock concentration (final ~1000-fold dilution): 10 mM)
- NF-kB SEAP reporter activity (RAW-Dual [2]; agonist: LPS (TLR4) 0.1 ug/mL): 6.86
- NF-kB SEAP reporter activity (RAW-Dual [2]; [6]): 2.26
- NF-kB SEAP reporter activity (RAW-Dual [2]; [7]): 0.957
- NF-kB SEAP reporter activity (RAW-Dual [2]; [8]): 2.84

Structure (SMILES): CNC(C)C(=O)NC(C(=O)N1CCCC1C(=O)Nc1snnc1-c1ccccc1)C1CCCCC1 (configuration not stated) (library stock concentration (final ~1000-fold dilution): 10 mM)
- NF-kB SEAP reporter activity (RAW-Dual [2]; agonist: LPS (TLR4) 0.1 ug/mL): 0.612
- NF-kB SEAP reporter activity (RAW-Dual [2]; [6]): 0.875
- NF-kB SEAP reporter activity (RAW-Dual [2]; [7]): 0.972
- NF-kB SEAP reporter activity (RAW-Dual [2]; [8]): 0.8

Structure (SMILES): CNC(C)C(=O)NC(C(=O)N1CCCC1C(=O)Nc1snnc1-c1ccccc1)C1CCCCC1 (configuration not stated)
- NF-kB SEAP reporter activity (RAW-Dual [1]; [4]): 0.887
- NF-kB SEAP reporter activity (RAW-Dual [1]; [5]): 0.824

Structure (SMILES): O=C(Oc1cc(S(=O)(=O)c2ccccc2)ccc1[N+](=O)[O-])c1ccc(Cl)cc1
- NF-kB SEAP reporter activity (RAW-Dual [1]; [4]): 1.32
- NF-kB SEAP reporter activity (RAW-Dual [1]; [5]): 2.59

Structure (SMILES): O=C(Nc1ccccc1C(=O)O)c1cc(S(=O)(=O)c2ccccc2)ccc1Cl (library stock concentration (final ~1000-fold dilution): 10 mM)
- NF-kB SEAP reporter activity (RAW-Dual [2]; agonist: LPS (TLR4) 0.1 ug/mL): 1.19
- NF-kB SEAP reporter activity (RAW-Dual [2]; [6]): 0.999
- NF-kB SEAP reporter activity (RAW-Dual [2]; [7]): 1.09
- NF-kB SEAP reporter activity (RAW-Dual [2]; [8]): 1.13

Structure (SMILES): O=C(Oc1coc(CSc2ncccn2)cc1=O)c1ccc([N+](=O)[O-])cc1 (library stock concentration (final ~1000-fold dilution): 10 mM)
- NF-kB SEAP reporter activity (RAW-Dual [2]; agonist: LPS (TLR4) 0.1 ug/mL): 1.26
- NF-kB SEAP reporter activity (RAW-Dual [2]; [6]): 0.944
- NF-kB SEAP reporter activity (RAW-Dual [2]; [7]): 1.19
- NF-kB SEAP reporter activity (RAW-Dual [2]; [8]): 0.981

Structure (SMILES): O=C(Nc1ccccc1C(=O)O)c1cc(S(=O)(=O)c2ccccc2)ccc1Cl
- NF-kB SEAP reporter activity (RAW-Dual [1]; [4]): 0.883
- NF-kB SEAP reporter activity (RAW-Dual [1]; [5]): 1.01
